# Laboratory results reported in PubChem BioAssay (NCATS).
# Records with an inconclusive call do not appear. Entries that show only a call come without a potency. Activity calls are given as the source filed them. Calls come from the whole dose curve; as a rule, active = well fitted activation curve with a large enough effect; inconclusive = small, poorly fitted or top-dose-only effect; inactive = flat fitted curve, though single readings scatter.
# Assay: qHTS for Activators of Parkin Expression: LOPAC Validation Assay (NLuc Reporter) (AID 720572)
# Conditions: Parkin promoter NanoLuc reporter cells, luminescence; series mostly up to 46.1 µM
# From the text: Parkin is an E3 ubiquitin ligase localized in the cytosol of cells expressed in many tissues, including brain, skeletal muscle, heart and liver tissues. One hour after stress induction by mitochondrial uncouplers (which mimic mitochondria damage by decreasing the mitochondrial inner membrane electrochemical gradient that is used to produce ATP), Parkin translocates from the cytosol to mitochondria in many cultured cell types, including neurons and HeLa cells. Administration of other mitochondrial poisons, such as Paraquat and azide in cells lacking mitochondrial DNA (mtDNA), induces Parkin translocation to mitochondria. […] It was proposed that Parkin (together with Pink1) mediates a mitochondrial quality control pathway to maintain organelle population fidelity by removing damaged mitochondria. Understanding the normal physiologic role of Parkin (and Pink1) may uncover novel treatment strategies for sporadic Parkinson's disease patients with mutation in these genes.
# A cell based qHTS in 1536 well format was developed assess modulation of Parkin expression using a neuronal cell line that stably expresses a stably expresses a luminescent coincidence reporter (FLuc and NLuc reporters) behind the Parkin promoter. The LOPAC library is used to validate the assay for quantitative high-throughput screening. The data herein reports the signal from the NLuc reporter. An increase in this signal = activation of Parkin expression. For this assay , a positive control normalized signal increase corresponding to a high quality qHTS curve class in both luminescent channels is the desired outcome for this assay.
# NIH Chemical Genomics Center [NCGC]
# NIH Molecular Libraries Probe Centers Network [MLPCN]
# Assay Submitter (PI): Richard Youle, National Institute of Neurological Disorders and Strokes (NINDS), NIH
# [1] Narendra, D., et al., Parkin is recruited selectively to impaired mitochondria and promotes their autophagy. J Cell Biol, 2008. 183(5): p.
# [2] Suen, D.F., et al., Parkin overexpression selects against a deleterious mtDNA mutation in heteroplasmic cybrid cells. Proc Natl Acad Sci U S A, 2010. […] 11835-40.
# [3] Cheng K, Inglese J. A coincedence reporter-gene system for high-throughput screening. Nat Methods. 2012: 9(10);937
# Five microliters (1,500 cells/well) of the Parkin coincidence reporter cells were seeded to 1536 well assay plates (Greiner Catalog # 789173-F) and incubated at 37 C, 5% CO2 for 24 hours. Compounds (23 nL) were pinned using the Kalypsys robotic system equipped with 1536 pin head adaptor in 7-point dose response. The assay plates were incubated for additional 24 hr at 37 C, 5% CO2 followed by a volume reduction in each well to 2 uL using an automated plate washer/aspirator. Following the volume reduction,2 uL of FLuc detection reagent and plates were incubated for 10 minutes at room temperature. The FLuc luminescence signal was obtained using the PerkinElmer ViewLux plate imager and then 2 uL of NanoLuc detection reagent was added to the plates. After another 10 minute incubation, NanoLuc signal was obtained using the PerkinElmer ViewLux plate imager as before. Data from each channel was normalized to DMSO (neutral control) and the positive control compounds (100%).
row,SMILES,Potency
1,CN(C)c1ccc(/C=C2\C(=O)Nc3ccccc32)cc1,inactive
2,CN1CCc2cc(O)c(O)cc2C(c2ccccc2)C1 (stereo not given),inactive
3,NO,inactive
4,CCCN(CC1CC1)c1nc(C)nc(Nc2c(Cl)cc(Cl)cc2Cl)c1Cl,inactive
5,Nc1nc(Cl)nc2c1ncn2[C@@H]1O[C@H](COP(=O)(O)OP(=O)(O)OP(=O)(O)O)[C@@H](O)[C@H]1O,inactive
6,CCOC(=O)N1CCN(/[N+]([O-])=N/Oc2ccc([N+](=O)[O-])cc2[N+](=O)[O-])CC1,inactive
7,Oc1ccccc1O,inactive
8,NC(=S)NCCC[C@H](N)C(=O)O,inactive
9,O=C(O)CCCC[C@@H]1CCSS1,inactive
10,C[N+](C)(C)CCOP(=O)(O)OP(=O)([O-])OC[C@H]1O[C@@H](n2ccc(N)nc2=O)[C@H](O)[C@@H]1O,inactive
11,Cc1cc(NC2CCCCC2)nc(-n2nc(C)cc2C)n1,inactive
12,C=CC(=O)c1ccc(CCCCCC)cc1,inactive
13,Nc1nc(Nc2ccccc2)nc2c1ncn2[C@@H]1O[C@H](CO)[C@@H](O)[C@H]1O,inactive
14,CC(C)NC[C@H](O)COc1cccc2[nH]ccc12,inactive
15,O=C(O)CC1CC(c2ccccc2)=NO1 (stereo not given),inactive
16,OC[C@H]1O[C@@H](n2cnc3c(Nc4ccccc4)ncnc32)[C@H](O)[C@@H]1O,inactive
17,CC(C)ON([C@@H](C(=O)NO)C(C)C)S(=O)(=O)c1ccc(-c2ccccc2)cc1,inactive
18,Cn1cc(C2=C(c3ccc(Cl)cc3Cl)C(=O)NC2=O)c2ccccc21,inactive
19,COc1cc(SC)ccc1C(=O)N1CCC(Cc2ccccc2)CC1,inactive
20,O=C1C(SCCO)=C(SCCO)C(=O)c2ccccc21,inactive

row,SMILES,Potency
1,Cn1c(=O)c2[nH]c(-c3ccccc3)nc2n(C)c1=O,inactive
2,CN1CCc2ccccc2Cc2[nH]c3ccccc3c2CC1,inactive
3,COc1ccccc1N1CCN(CCCCNS(=O)(=O)c2cccc3c(N(C)C)cccc23)CC1,inactive
4,COc1ccccc1N1CCN(CCN(C(=O)c2ccc(I)cc2)c2ccccn2)CC1,inactive
5,N.N.N.N.N.N.N.N.N.N.N.N.N.N.O.O.[Ru+4].[Ru+5].[Ru+5],inactive
6,OCC1O[C@H](O)C(Cl)C(O)C1O (stereo not given in full),inactive
7,O=[N+]([O-])c1ccc(CSc2ncnc3c2ncn3[C@@H]2O[C@H](CO)[C@@H](O)[C@H]2O)cc1,inactive
8,O=C(c1ccc(Cl)cc1)N1CCN(c2ccc([N+](=O)[O-])c3ncccc23)CC1,inactive
9,CCCCC#Cc1nc(NC)c2ncn([C@@H]3O[C@H](CO)[C@@H](O)[C@H]3O)c2n1,inactive
10,Brc1c(Br)c(Br)c2n[nH]nc2c1Br,inactive
11,CN(C)c1nc(N)c(C(=O)N=C(N)N)nc1Cl,inactive
12,CN(C)C(N)=NCCC[C@H](N)C(=O)O,inactive
13,CCCCCCCCCCCCCCCC(=O)NCC(COP(=O)([O-])OCC[N+](C)(C)C)OCC (stereo not given),inactive
14,Cc1ccc(C(=O)O[C@H](C(=O)O)[C@@H](OC(=O)c2ccc(C)cc2)C(=O)O)cc1 (tested in a mixture with another compound),inactive
15,O=C(O)c1cc([N+](=O)[O-])ccc1NCCCc1ccccc1,inactive
16,C[C@@H](CN1CCC(Cc2ccccc2)CC1)[C@@H](O)c1ccc(O)cc1,inactive
17,O=C(O)c1cc(=O)c2c(Cl)cc(Cl)cc2[nH]1,inactive
18,Nc1ncnc2c1ncn2[C@@H]1O[C@H](COP(=O)(O)OP(=O)(O)OP(=O)(O)OP(=O)(O)OC[C@@H]2O[C@H](n3cnc4c(N)ncnc43)[C@@H](O)[C@H]2O)[C@@H](O)[C@H]1O,inactive
19,CCCCCCCC/C=C\CCCCCCCC(=O)NCCO,inactive
20,CCC1C(=O)OCC1Cc1cncn1C (stereo not given),inactive
